Each structure is given as a SMILES string. In all, about 39,000 compounds went through this assay and about 3,300 (8.5%) were called active. This excerpt belongs to a sample that is enriched for actives.

The subject of the test is HepG2. Kind of test: cytotoxicity call (relative viability < 0.9). To be noted: 10 µM.
With `Cc1noc(C)c1NC(=O)Nc1ccc2c(c1)C(=O)N([C@H](C)CO)C[C@@H](C)[C@@H](CN(C)CC1CCCCC1)OCCCC[C@H](C)O2`, the cytotoxicity call is “inactive”.
For the compound `C[C@@H]1CN([C@H](C)CO)C(=O)c2cc(NC(=O)Cc3ccccc3)ccc2O[C@@H](C)CCCCO[C@H]1CN(C)S(=O)(=O)c1ccc(F)cc1`, the cytotoxicity call is “inactive”.
To `CC(C)NC(=O)Nc1ccc2c(c1)C(=O)N([C@@H](C)CO)C[C@H](C)[C@@H](CN(C)S(=O)(=O)c1cn(C)cn1)OCCCC[C@H](C)O2` belongs “inactive”; to `O=C(C[C@H]1CC[C@H](NC(=O)c2cccnc2)[C@@H](CO)O1)NCCN1CCCCC1`, “inactive”.
`C[C@H](CO)N1C[C@H](C)[C@H](CN(C)Cc2ccc(Oc3ccccc3)cc2)Oc2ccc(NC(=O)Cc3cn(C)c4ccccc34)cc2CC1=O`: the cytotoxicity call is “active”.
On to `Nc1ncnc(NC[C@H]2CCCO2)c1[N+](=O)[O-]`, for which the cytotoxicity call was “inactive”.
Turning to `C=C[C@](C)(O)CCC[C@H](C)CCC[C@H](C)CCCC(C)C`, the cytotoxicity call is “inactive”.
For `COc1ccc(S(=O)(=O)Nc2ccc3c(c2)CC(=O)N([C@H](C)CO)C[C@@H](C)[C@H](CN(C)C)O3)cc1`, the cytotoxicity call was “inactive”.
Take `C[C@H](CO)N1C[C@H](C)[C@@H](CN(C)Cc2ccccc2)Oc2ccc(NC(=O)Nc3ccc(C(F)(F)F)cc3)cc2CC1=O`: the cytotoxicity call is “active”.
As to `C[C@H]1CCCCO[C@H](CN(C)Cc2ccc(C(F)(F)F)cc2)[C@@H](C)CN([C@@H](C)CO)C(=O)c2cc(NS(=O)(=O)c3ccc(Cl)cc3)ccc2O1`, the cytotoxicity call is “inactive”.
The same measure for `Cc1noc(C)c1S(=O)(=O)Nc1ccc2c(c1)C(=O)N([C@@H](C)CO)C[C@@H](C)[C@@H](CN(C)C(=O)Nc1ccc3c(c1)OCO3)O2`: “inactive”; for `C[C@H]1CN([C@@H](C)CO)C(=O)c2cc(C#CCN(C)C)cnc2O[C@@H]1CN(C)C(=O)CCN1CCCCC1`: “inactive”; for `Cc1ccc(NC(=O)CC(C)C)cc1`: “inactive”.
To `C[C@@H]1CCCCO[C@@H](CN(C)Cc2ccc(C(F)(F)F)cc2)[C@H](C)CN([C@H](C)CO)C(=O)c2cc(NS(=O)(=O)c3cn(C)cn3)ccc2O1` belongs “inactive”; to `Cc1ccc(S(=O)(=O)Nc2ccc3c(c2)C(=O)N([C@@H](C)CO)C[C@@H](C)[C@@H](CN(C)S(=O)(=O)c2ccc(F)cc2)O3)cc1`, “inactive”.
The same measure for `CCCCN1CC=C[C@@]23O[C@@H]4C=CCCOC(=O)[C@@H]4[C@H]2C(=O)N([C@@H](C)CO)[C@@H]3C1=O`: “inactive”; for `C[C@@H]1CN([C@@H](C)CO)C(=O)c2cc(NC(=O)Nc3cccc4ccccc34)ccc2O[C@@H]1CN(C)Cc1ccc(C(=O)O)cc1`: “inactive”.
`CS(=O)(=O)NCc1nnnn1-c1ccc(F)c(F)c1`: the cytotoxicity call was “inactive”.
The same measure for `O=c1c(O)c(-c2ccccc2)oc2cccc(O)c12`: “inactive”; for `C[C@H](CO)N1C[C@H](C)[C@H](CN(C)C(=O)Nc2cccc(F)c2)OCc2ccccc2-c2ccccc2C1=O`: “inactive”.
On to `C[C@@H]1CN([C@H](C)CO)C(=O)c2cc(NC(=O)CCN3CCOCC3)ccc2O[C@@H]1CN(C)Cc1ccccc1`, for which the cytotoxicity call is “inactive”.
Consider `Nc1ccn([C@@H]2O[C@H](CO)[C@@H](O)[C@@H]2O)c(=O)n1`, for which the cytotoxicity call is “inactive”.
With `COc1ccc(NC(=O)N(C)C[C@H]2OCCCC[C@H](C)Oc3ccc(NC(=O)c4ccccc4)cc3C(=O)N([C@H](C)CO)C[C@@H]2C)cc1`, the cytotoxicity call is “inactive”.
To `COCC#Cc1ccc([C@@H]2[C@@H](CO)N3C(=O)CN(C(=O)C4CCOCC4)C[C@@H]23)cc1` belongs “inactive”.
To `C[C@H]1CN([C@@H](C)CO)C(=O)c2cc(NC(=O)Cc3cn(C)c4ccccc34)ccc2O[C@H]1CN(C)Cc1ccc(Oc2ccccc2)cc1` belongs “inactive”; to `C[C@@H]1CCCCO[C@H](CN(C)Cc2ccccc2)[C@@H](C)CN([C@@H](C)CO)C(=O)c2cc(NC(=O)c3ccncc3)ccc2O1`, “inactive”; to `COC(=O)[C@H]1C2C(=O)N(C3CC3)C[C@]23C=C[C@H]1O3` (stereo not given in full), “inactive”.
To `COc1ccc(C(=O)Nc2ccc3c(c2)C(=O)N(C)[C@H]2CC[C@H](CC(=O)NCC4CC4)O[C@@H]2CO3)cc1` belongs “inactive”.
For the compound `Cc1noc(C)c1NC(=O)N(C)C[C@H]1OCCCC[C@@H](C)Oc2ccc(NC(=O)Nc3cccc4ccccc34)cc2C(=O)N([C@@H](C)CO)C[C@H]1C`, the cytotoxicity call was “inactive”.
In the case of `C[C@@H]1CN([C@H](C)CO)C(=O)c2cccc(NC(=O)c3ccncc3)c2O[C@H]1CN(C)S(=O)(=O)c1ccc(F)cc1`, the cytotoxicity call was “inactive”.
To `C[C@H](CO)N1C[C@H](C)[C@H](CN(C)S(=O)(=O)c2ccc(Cl)cc2)OCCCC[C@H](C)Oc2ccc(NS(=O)(=O)c3cccs3)cc2C1=O` belongs “inactive”; to `C[C@@H]1CCCCO[C@@H](CN(C)Cc2ccc3c(c2)OCO3)[C@H](C)CN([C@H](C)CO)C(=O)c2cc(NC(=O)c3ccccc3)ccc2O1`, “inactive”.
Turning to `C[C@@H]1CCCCO[C@@H](CN(C)Cc2ccc3c(c2)OCO3)[C@@H](C)CN([C@@H](C)CO)C(=O)c2cc(NS(=O)(=O)c3cccs3)ccc2O1`, the cytotoxicity call is “inactive”.
Turning to `COc1ccc(NC(=O)Nc2cccc3c2O[C@@H](CN(C)Cc2ccc(Oc4ccccc4)cc2)[C@H](C)CN([C@@H](C)CO)C3=O)cc1`, the cytotoxicity call is “active”.
As for `Cc1noc(C)c1S(=O)(=O)Nc1ccc2c(c1)C(=O)N([C@@H](C)CO)C[C@@H](C)[C@H](CN(C)C(=O)NC1CCCCC1)O2`, the cytotoxicity call is “inactive”.
As to `C[C@@H]1CN([C@H](C)CO)C(=O)CCCn2cc(nn2)CO[C@H]1CN(C)S(=O)(=O)c1ccc2c(c1)OCCCO2`, the cytotoxicity call is “inactive”.
To `C[C@@H]1CN([C@H](C)CO)C(=O)Cc2cc(NS(C)(=O)=O)ccc2O[C@@H]1CN(C)S(=O)(=O)c1cn(C)cn1` belongs “inactive”; to `C[C@@H]1CN([C@H](C)CO)C(=O)c2cc(NC(=O)Nc3ccccc3)ccc2O[C@@H](C)CCCCO[C@@H]1CN(C)Cc1ccc(C(F)(F)F)cc1`, “active”.
To `CCn1cc(C(=O)O)c(=O)c2cc(F)c(N3CCNC(C)C3)c(F)c21.Cl` (stereo not given) belongs “inactive”; to `C[C@@H]1CN([C@H](C)CO)C(=O)c2cc(NS(=O)(=O)c3ccc(Cl)cc3)ccc2O[C@@H](C)CCCCO[C@@H]1CN(C)Cc1ccccc1`, “inactive”; to `N=C(N)Nc1nc(=O)c2ccccc2[nH]1`, “inactive”.
The same measure for `COCC(=O)Nc1ccc2c(c1)C(=O)N(C)[C@@H]1CC[C@H](CC(=O)NCc3ccccc3Cl)O[C@@H]1CO2`: “inactive”; for `COc1ccc(CN(C)C[C@H]2OCCCC[C@@H](C)Oc3ccc(NC(=O)Nc4cccc5ccccc45)cc3C(=O)N([C@@H](C)CO)C[C@@H]2C)cc1`: “inactive”; for `C[C@H](CO)N1C[C@H](C)[C@H](CN(C)Cc2ccc(C(F)(F)F)cc2)Oc2c(NC(=O)C3CCCCC3)cccc2C1=O`: “inactive”.
Take `Nn1c(-c2ccncc2)n[nH]c1=S`: the cytotoxicity call was “inactive”.
To `O=C(C[C@@H]1C[C@@H]2c3cc(NC(=O)Nc4ccc(C(F)(F)F)cc4)ccc3O[C@@H]2[C@H](CO)O1)NCCc1ccccc1` belongs “inactive”.
As for `Cc1ccc(S(=O)(=O)Nc2ccc3c(c2)C(=O)N([C@@H](C)CO)C[C@H](C)[C@H](CN(C)Cc2ccc(-c4ccccc4)cc2)O3)cc1`, the cytotoxicity call was “inactive”.
As for `CO[C@@H]1CN(C)C(=O)c2cc(NS(=O)(=O)CC(F)(F)F)ccc2OC[C@H](C)N(C(=O)c2ccc3c(c2)OCO3)C[C@@H]1C`, the cytotoxicity call was “inactive”.
On to `C[C@H](CO)N1C[C@H](C)[C@H](CN(C)S(=O)(=O)c2ccc(F)cc2)Oc2ccc(NC(=O)C3CC3)cc2CC1=O`, for which the cytotoxicity call is “inactive”.
To `Cc1noc(C)c1S(=O)(=O)Nc1cccc2c1O[C@@H](CN(C)S(=O)(=O)c1cccs1)[C@@H](C)CN([C@@H](C)CO)C2=O` belongs “inactive”; to `C[C@H]1CN([C@@H](C)CO)C(=O)Cc2cc(NS(=O)(=O)c3cn(C)cn3)ccc2O[C@H]1CN(C)C`, “inactive”; to `CN1CCN(C(=O)C[C@@H]2CC[C@@H]3[C@H](COC[C@@H](O)CN3S(=O)(=O)c3cccc(Cl)c3)O2)CC1`, “inactive”.
As to `COc1cc(C(=O)N2CCC(N3CCN(C)CC3)CC2)ccc1Nc1ncc2c(n1)N(C)c1ccccc1C(=O)N2C`, the cytotoxicity call was “active”.
The same measure for `C[C@@H](O)c1cccc(C(F)(F)F)c1`: “inactive”.
To `COc1ccc(S(=O)(=O)Nc2ccc3c(c2)C(=O)N([C@H](C)CO)C[C@@H](C)[C@@H](CN(C)Cc2ccc(-c4ccccc4)cc2)O3)cc1` belongs “active”.
Take `C/N=C1\S[C@@H](CC(=O)NC(C)C)C(=O)N1C`: the cytotoxicity call was “inactive”.
As to `COc1ccc(S(=O)(=O)N(C)C[C@H]2OCCCC[C@@H](C)Oc3ccc(NS(=O)(=O)c4ccc(Cl)cc4)cc3C(=O)N([C@H](C)CO)C[C@H]2C)cc1`, the cytotoxicity call is “active”.
To `Nc1nnc(SCC(=O)N2CCOCC2)[nH]1` belongs “inactive”.
The same measure for `O=C(CNCCO)Nc1ccc(F)c(Cl)c1`: “inactive”; for `C[C@@H]1CCCCO[C@@H](CN(C)C(=O)Nc2ccc(C(F)(F)F)cc2)[C@H](C)CN([C@H](C)CO)C(=O)c2cc(N(C)C)ccc2O1`: “active”.
Take `C[C@@H]1CCCCO[C@@H](CN(C)C(=O)NC2CCCCC2)[C@@H](C)CN([C@@H](C)CO)C(=O)c2cc(NC(=O)Nc3ccc(C(F)(F)F)cc3)ccc2O1`: the cytotoxicity call is “inactive”.
On to `Cc1ccc(Nc2nnc(-c3ccccc3)c3ccccc23)cc1`, for which the cytotoxicity call was “active”.
With `CCC(=O)N1CCN(c2ccc(-n3c(=O)ccc4cnc5ccc(-c6cnc7ccccc7c6)cc5c43)cc2C(F)(F)F)CC1`, the cytotoxicity call is “active”.
Turning to `Cc1ccc(-c2nc(Nc3cccc(Cl)c3)sc2C)cc1`, the cytotoxicity call is “inactive”.
For `O=C(C[C@@H]1CC[C@H]2[C@@H](COC[C@@H](O)CN2C(=O)c2ccccn2)O1)NC1CCC1`, the cytotoxicity call is “inactive”.
`COc1c(OCCCN2CCOCC2)ccc2c1N=C(NC(=O)c1cnc(N)nc1)N1CCN=C21`: the cytotoxicity call is “inactive”.
For `C[C@@H]1CN([C@@H](C)CO)C(=O)c2cc(C#CCN(C)C)cnc2O[C@@H]1CN(C)C(=O)Nc1cc(F)ccc1F`, the cytotoxicity call is “inactive”.
Consider `C[C@H](CO)N1C[C@H](C)[C@@H](CN(C)Cc2ccc(Oc3ccccc3)cc2)Oc2ccc(NC(=O)Nc3cccc4ccccc34)cc2C1=O`, for which the cytotoxicity call was “inactive”.
As for `C=CCC[C@H](Cc1ccc(F)cc1)C(=O)OC[C@H](Cc1c[nH]c2ccccc12)NC(=O)[C@@H](CC=C)CC(=O)N(CCO)Cc1ccccc1`, the cytotoxicity call was “active”.
With `COc1ccc(S(=O)(=O)N(C)C[C@H]2OCCCC[C@H](C)Oc3ccc(NS(=O)(=O)c4cn(C)cn4)cc3C(=O)N([C@@H](C)CO)C[C@H]2C)cc1`, the cytotoxicity call was “inactive”.
